The campaign covered roughly 120,000 compounds. Fewer than 10 were called active. Not shown: some 4% with an inconclusive outcome. Calls follow the shape of the dose curve; as a rule, active = well fitted curve in the direction sought with a large enough effect in the signal ratio (not every such curve was filed as active); inconclusive = small, poorly fitted or top-dose-only effect, or a change in a side signal; inactive = no such curve, though single readings can be large or run the other way; the % refers to the signal ratio. Only a sample is shown.
What follows are compounds tested against Inositol monophosphatase 1 (Rattus norvegicus) (UniProt P97697) (assay: qHTS Assay for Identifying the Cell-Membrane Permeable IMPase Inhibitors). Conditions: CHO-M1 cells, HTRF TR-FRET ratio; series mostly up to 46.1 µM.
From the text: NCGC IMPase Assay Overview
Lithium has been widely used for the treatment of bipolar disorder. But lithium has a narrow therapeutic index and it can cause side effects such as thirst, weight gain, tremor, polyuria and memory problems. Although the mechanism for lithium action in treatment of bipolar disorder is still not fully understood, inhibition of inositol monophosphatase (IMPase) and the subsequent depletion of the inositol pool in living cells have been implicated as the primary therapeutic benefit of lithium therapy. Therefore, a selective IMPase inhibitor with reduced side effects might be a good drug candidate to replace lithium for the treatment of bipolar disorder. Several IMPase inhibitors have been discovered previously. However, they are not suitable for therapeutic use because of their poor cell membrane penetrability or oral bioavailability; the development of new cell-permeable IMPase inhibitors is needed.
IMPase catalyzes the hydrolysis of inositol-1-phosphate (IP1) to release free inositol. Binding of an agonist to a Gq coupled GPCR results in the activation of PLC, which hydrolyzes the PIP2 to form inositol-1,4,5-trisphosphate (IP3) and diacyl glycerol (DAG). While DAG activates protein kinase C (PKC), IP3 triggers the elevation of intracellular free Ca2+. The IP3 is very rapidly inactivated by hydrolysis to IP2, IP1 and then inositol by a series of enzymes including IMPase. Free inositols are used for synthesis of PI and thus start another inositol cycle.
To identify new cell-permeable IMPase inhibitors, we developed a cell-based IMPase assay in which the cytosolic IP1 is measured by a time-resolved fluorescence resonance energy transfer (TR-FRET) assay. In this assay, an IP1 specific antibody is used to detect the labeled IP1 tracer. When the cell lysate contains the elevated IP1 due to the inhibition of IMPase, the TR-FRET between the labeled antibody and IP1 tracer is disrupted resulting in a reduction in the total signal. Since the TR-FRET is used, this cell-based assay is a homogenous assay without cell wash and medium change that is suitable for assay miniaturization and HTS.
NCGC IMPase Assay Protocol Summary
A Chinese hamster ovary (CHO) cell line stably expressing the M1 receptor (CHO-M1) was obtained from ATCC and maintained in F-12 Kaighn's media (Invitrogen, Carlsbad, CA, 21127) supplemented with 10 % FBS, 100 units/ml penicillin, 100 ug/ml streptomycin and 250 ug/ml geneticin at 37C, 5% CO2 in a humidified atmosphere. Before the assay, aliquots of cells were frozen and stored at -135C. The assay was performed in 1536-well format. Data are reported for both the ratio of the two emission wavelengths, and also for the component 'donor' channel, Em2=620. […] AC50 values were determined from concentration-response data modeled with the standard Hill equation.
IMPase 1536-well assay protocol:
(1) Plate 4 ul/well (2000 cells) of cell suspension from frozen CHO-M1 Cells in white, tissue culture treated 1536-well plates that are cultured at 37C, 5 % CO2 for 16 to 30 hours.
(2) Add 23 nl/well of compound in DMSO solution. The final titration for each compound was between 0.6 nM and 46 uM.
(3) Add 1 ul of carbachol (50 uM in stimulation buffer containing10mM HEPES, 1mM CaCl2, 0.5 mM MgCl2, 4.2 mM KCl, 146 mM NaCl, 5.5 mM glucose, 50mM LiCl, pH 7.4.
(4) Incubation at 37C, 5 % CO2 for 30 min.
(5) Add 1 ul/well of d2-conjugated IP1 (d2-IP1) and 1 ul/well of Eu+ cryptate conjugated anti-IP1 antibody (Eu+-Ab) prepared in the cell lysis buffer, both from the IP-One kit (Cisbio, MA).
(6) Incubate at room temperature for 10 minutes.
(7) Detect the assay plate (Ex = 320, Em1 =665 and Em2 620) in a ViewLux plate reader.
inositol monophosphatase, IMPase, IMPase inhibitor, lithium, bipolar disorder, IP-One, HTRF, qHTS, NIH roadmap, NCGC
Note: In the gene ID and protein GI references for this assay, rat IMPase is referenced instead of hampster as hamster accession numbers were not available.
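Also: higher means more IMPase inhibition seen as more IP1 and lower FRET ratio.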

Sequence of Inositol monophosphatase 1 (Rattus norvegicus) (P97697 whole entry, looked up): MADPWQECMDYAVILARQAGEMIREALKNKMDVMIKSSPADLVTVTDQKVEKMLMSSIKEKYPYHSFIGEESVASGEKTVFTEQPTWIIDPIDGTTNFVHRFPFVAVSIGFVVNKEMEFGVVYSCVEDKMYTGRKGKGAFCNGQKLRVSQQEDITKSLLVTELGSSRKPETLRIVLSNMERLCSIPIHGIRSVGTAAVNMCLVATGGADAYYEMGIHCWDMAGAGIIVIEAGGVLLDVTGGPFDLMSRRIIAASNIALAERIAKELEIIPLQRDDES

Structure (SMILES)	outcome
O=C(Nc1ccc(O)c(-c2nc3ccccc3o2)c1)c1ccc(-c2cccc(Cl)c2)o1	inactive
CC1CCCCN1CC(=O)N1CCCc2c1c(=O)oc1ccc(OCc3ccccc3)cc21 (configuration not stated)	inactive
COc1ccc(C2(Nc3cccc(F)c3)C(=O)c3ccccc3C2=O)cc1	inactive
Cc1ccc(C(=O)CSc2nc(-c3ccccc3)nc3c2CCCC3)c(C)c1	inactive
CCOc1ccc(S(=O)(=O)N/N=C(\C)c2ccc(Cl)c(Cl)c2Cl)cc1	inactive
Cc1ccc(C(=O)CC2(O)C(=O)N(CCc3ccccc3)c3ccc(Br)cc32)cc1 (configuration not stated)	inactive
COc1ccc2oc(-c3cccc(NC(=O)CSc4ccc(Cl)cc4)c3)nc2c1	inactive
CCCC(=O)Nc1ccc2oc(-c3ccc(O)c(Br)c3)nc2c1	inactive
COc1cccc(C(=O)Nc2ccc3oc(-c4ccc5ccccc5c4)nc3c2)c1	inactive
Cc1cccc(C(CC(=O)NCC2(c3ccccc3)CCCC2)c2ccccc2)c1O (configuration not stated)	inactive
Cc1ccc(OCC(=O)Nc2ccccc2Sc2ccc(Cl)cc2)c([N+](=O)[O-])n1	inactive
CN(C(=O)CSc1nnc(-c2n[nH]c3ccccc23)o1)c1ccccc1	inactive
CC(=O)NC(Cc1ccccc1)C(=O)NC1CCN(c2ncccc2[N+](=O)[O-])CC1 (configuration not stated)	inactive
COc1ccc(/C=C/C(=O)OCC(=O)NCc2cccs2)cc1OC	inactive
COc1ccc(S(=O)(=O)Nc2cc3c(C(=O)OC(C)C)c(C)oc3c3ccccc23)cc1	inactive
CCOC(=O)c1c(C)oc2ccc(N(C(=O)c3ccncc3)S(=O)(=O)c3ccc(CC)cc3)cc12	inactive
CCCCOC(=O)/C(C#N)=C/c1ccc(-c2cccc(C(F)(F)F)c2)o1	inactive
CCc1ccccc1NC(=O)CSc1nc(C)c(C(=O)Nc2ccccc2)c(-c2ccc(Cl)cc2)c1C#N	inactive
Oc1ccccc1-c1nc(/C=C/c2ccc(F)cc2)no1	inactive
COc1ccc(NC(=O)CSC2=Nc3ccccc3C3=NC(CC(=O)NCc4ccccc4OC)C(=O)N23)cc1Cl (configuration not stated)	inactive
COc1ccc(C(C(=O)NC2CCCCC2)N(C(=O)CCl)c2ccccc2Cl)cc1 (configuration not stated)	inactive
COc1ccc(S(=O)(=O)NCCc2cc3ccc(C)c(C)c3[nH]c2=O)cc1	inactive
COc1ccc2c(CN3CCN(S(=O)(=O)c4cccs4)CC3)cc(=O)oc2c1	inactive
CC(=O)Nc1ccc(NC(=O)CSc2nnc3c4cc(Br)ccc4n(C)c3n2)cc1	inactive
CCc1ccccc1NS(=O)(=O)c1ccc2nc(-c3ccccc3)[nH]c2c1	inactive

Structure (SMILES)	outcome
COC(=O)c1ccc(-c2nc3cc(NC(C)=O)ccc3o2)cc1	inactive
CCCOc1ccc(NC(=O)C2OC3OC(C)(C)OC3C3OC(C)(C)OC23)cc1 (configuration not stated)	inactive
O=C(Nc1nnc(SCc2ccccc2Cl)s1)c1cccc([N+](=O)[O-])c1	inactive
CC1=C(C(=O)OCc2ccc(C)cc2)C(c2c(Cl)cccc2Cl)CC(=O)N1 (configuration not stated)	inactive
CC(C)Cn1c(-c2ccc(S(=O)(=O)N3CCOCC3)cc2)csc1=Nc1cc(Cl)ccc1Cl	inactive
CN(Cc1cccs1)C(=O)Cc1c[nH]c2ccccc12	inactive
CCC(C)c1ccc2oc(-c3ccc(NC(=O)c4cc5ccccc5o4)cc3)nc2c1 (configuration not stated)	inactive
Cc1cc2nc(-c3ccc(NC(=O)c4cc5ccccc5o4)cc3)oc2cc1C	inactive
COc1cc(C2c3c(oc4ccccc4c3=O)C(=O)N2c2nc(C)c(C)s2)ccc1O (configuration not stated)	inactive
COc1ccc(C)cc1N(CC(=O)N1CCC(C)CC1)S(=O)(=O)c1ccc(C)cc1	inactive
Cc1ccc(-c2cc(C(F)(F)F)c(C#N)c(SCC(=O)Nc3ccccc3)n2)cc1	inactive
CN(C)c1ccc(/C=N/N(Cc2ccccc2)c2ccccc2)cc1	inactive
CC(=O)NC1C(Oc2ccc(C)cc2)OC2COC(c3ccco3)OC2C1O (configuration not stated)	inactive
COCCNC(=O)CSc1nc(-c2ccccc2)[nH]c1-c1ccc(C)cc1	inactive
CCOc1ccc(/C=N/NC(N)=S)cc1	inactive
O=C(CSc1nc(-c2cccc(F)c2)[nH]c1-c1ccccc1)Nc1ccc2c(c1)OCO2	inactive
CCc1cccc(C)c1Nc1c(-c2ccc(N(C)C)cc2)nc2ncccn12	inactive
Cc1nnc(SCC(=O)N2CCOCC2)[nH]c1=O	inactive
Cc1cc([N+](=O)[O-])ccc1NC(=O)C1CCCO1 (configuration not stated)	inactive
CCCn1c(NCc2ccc(N(CC)CC)cc2)nc2ccccc21	inactive
COc1ccc(Cl)cc1NC(=O)NCC1CCN(Cc2ccccc2F)CC1	inactive
Cc1cc2ccccc2n1CCNC(=O)c1ccc(F)cc1	inactive
CN(C)CCCO/N=C(\c1ccccc1)c1ccncc1	inactive
CCCCNC(=O)CSc1nc2ccc(NC(=O)CSc3nnc(N)s3)cc2s1	inactive
CCOC(=O)c1cc(NC(=O)c2ccc(F)cc2)c(=O)n2c1oc1ccccc12	inactive

Structure (SMILES)	outcome
Cn1c(=O)[nH]c(=O)c2c1nc(NCCc1ccccc1)n2Cc1ccc(F)cc1	inactive
COc1ccc(NC(=O)c2ccco2)cc1NC(=O)COc1ccc(C)c(C)c1	inactive
CCN(c1ccc(NC(=O)COC(=O)CCc2nc3ccccc3n2-c2ccccc2)cc1)C(C)C	inactive
COC(=O)c1c(NC(=O)CN2C(=O)NC(CCc3ccccc3)C2=O)sc2c1CCCCC2 (configuration not stated)	inactive
Cn1c(=O)c2c(nc(NCCc3ccccc3)n2Cc2ccccc2Br)n(C)c1=O	inactive
COc1ccccc1CNC(=O)CN1CCC(n2cnc3cc(F)ccc32)CC1	inactive
Cc1ccc(NC2=C(c3ccc(C(F)(F)F)cc3)C(=O)c3ccccc32)cc1F	inactive
CCOC(=O)c1cnc2c(C)cc(C)cc2c1Nc1ccc(N2CCOCC2)cc1	inactive
CC(=O)Nc1ccc(Nc2c([N+](=O)[O-])cc(S(C)(=O)=O)cc2[N+](=O)[O-])cc1	inactive
COc1cccc(NC(=O)C(Sc2nc3ccccc3c(=O)n2CC(C)C)c2ccccc2)c1 (configuration not stated)	inactive
CC(C)c1ccc(S(=O)(=O)Nc2ccc(O)c(Sc3nc4ccccc4s3)c2)cc1	inactive
COc1ccc(CCNC(=O)CSc2nc(-c3ccc(OC)c(OC)c3)ccc2C#N)cc1	inactive
COc1ccc(C(=O)COC(=O)CCCC(=O)Nc2cc(C(F)(F)F)ccc2Cl)cc1	inactive
COc1cc(C(=O)N(Cc2ccc(C(C)C)cc2)C2CCS(=O)(=O)C2)cc(OC)c1OC (configuration not stated)	inactive
CCCC(=O)Nc1cc2nn(-c3ccccc3)nc2cc1C	inactive
Cc1ccc2oc3c(c(=O)c2c1)C(c1ccc(O)cc1)N(Cc1ccc2c(c1)OCO2)C3=O (configuration not stated)	inactive
Cc1[nH]c2ccccc2c1/C=N/NC(=O)CNC(=O)c1ccc2c(c1)OCO2	inactive
Cc1ccccc1NC(=O)CSC1=NCCN1	inactive
COc1ccccc1OCCCn1c(-c2ccc(Cl)cc2)nc2ccccc2c1=O	inactive
Cc1cc(C)c[n+](-c2nc3ccccc3nc2[N-]S(=O)(=O)c2cccs2)c1	inactive
CC1CCCN(Cc2c(O)ccc3c(=O)c(Oc4ccc(C(C)(C)C)cc4)c(C(F)(F)F)oc23)C1 (configuration not stated)	inactive
CCn1c(=O)c(=O)n(CC)c2cc(N3CCCCC3)c(NC(=O)c3cccc(F)c3)cc21	inactive
COc1cccc(CNC(=O)CCc2nc(-c3ccc(C)cc3)no2)c1	inactive
COc1cc(OC)c(C2C=C(C(=O)O)Nc3ncnn32)cc1OC (configuration not stated)	inactive
CCCn1c(N)c(C(=O)CSc2nnc(-c3cccnc3)n2-c2ccc(C)cc2C)c(=O)[nH]c1=O	inactive

Structure (SMILES)	outcome
CCCCCC(=O)NC(=S)NNC(=O)c1ccc([N+](=O)[O-])cc1	inactive
CCOC(=O)c1c(-c2ccc(OC)cc2)oc2ccc(OCc3ccc(C(=O)OC)cc3)cc12	inactive
CC(C)c1ccc(OCC(=O)N(Cc2ccc(N(C)C)cc2)C2CCS(=O)(=O)C2)cc1 (configuration not stated)	inactive
CCN(C(=O)Cn1cc(S(=O)(=O)N2CCN(c3ccccc3F)CC2)c2ccccc2c1=O)c1ccc(C)c(C)c1	inactive
Cc1nn(Cc2ccc(Cl)cc2)c(Cl)c1/C=N/NC(=O)CNc1ccccc1F	inactive
CC(C)(C)c1ccc(C(=O)NCc2nnc(SCC(=O)N3CCCc4ccccc43)n2-c2ccccc2)cc1	inactive
COc1ccccc1N1CCN(CC(=O)NC(=O)NCc2ccco2)CC1	inactive
CC(=O)N1CCN(CC(=O)Nc2ccc(SC(F)F)cc2)CC1	inactive
Cc1ccc(Cl)cc1NC(=O)/C(C#N)=C\c1cn(Cc2ccc(F)cc2)c2ccccc12	inactive
COc1ccc(NS(=O)(=O)c2ccc(NC(=S)NC(=O)/C=C/c3ccc(C)cc3)cc2)nn1	inactive
N#CCOc1ccc(C2=NO[C@@H]3[C@@H]4C[C@@H]([C@H]5C(=O)N(c6ccc7c(c6)OCO7)C(=O)[C@@H]45)[C@H]23)cc1	inactive
Cc1ccc(S(=O)(=O)c2nc(-c3cccs3)oc2N2CCCCC2)cc1	inactive
CCCCn1c(=O)c(CCC(=O)OCC(=O)Nc2ccc(C)c(Cl)c2)nc2ccccc21	inactive
Cc1c(Cl)cccc1NC(=O)Cn1cc(C(=O)c2cccs2)c2ccccc21	inactive
O=C(CCc1ccc(S(=O)(=O)N2CCOCC2)cc1)NN=C1CCCCCCC1	inactive
Cc1ccc(CN2C(=O)SC(Nc3ccccc3)C2=O)cc1 (configuration not stated)	inactive
COc1ccc(CCNC(=O)/C(C#N)=C2\N=C(NC(=O)c3cccs3)c3ccccc32)cc1	inactive
CCc1c(C)sc(NC(=O)C2c3ccccc3Oc3ccccc32)c1C(=O)OC(C)C	inactive
COc1ccc(/C(C)=N/Nc2cc(C(F)(F)F)ccc2Cl)c(OC)c1	inactive
Cc1ccccc1-c1nc2cc(NC(=O)c3cccc(OCCC(C)C)c3)ccc2o1	inactive
CCCc1c(C)nc2c(Br)cccc2c1Cl	inactive
CCCCCNC(=O)c1cccnc1SCC(=O)Nc1ccccc1OC	inactive
